Data on 14 molecules can be found in PubChem BioAssay (EPA / NIEHS).

Calls of active or inactive are those of the source. Rule for the calls: active = hit-call score of the fitted dose curve at least 0.9, where 1 is the maximum; inactive = score below 0.9.

Read-out in this experiment: Heat shock 70 kDa protein 1 (HSPA1A), gene 3303
The experiment in a line: LTEA_HepaRG_HSPA1A: Life Technologies and Expression Analysis (LTEA) Assay for Heat shock 70 kDa protein 1 (HSPA1A) using HepaRG (AID 2283502). The following applies: mRNA level, 48 h; actives raise or lower the signal. The protocol: LTEA_HepaRG is a cell based, multiplexed-readout assay that uses HepaRG, a human liver cell line, with measurements taken at 48 hours after chemical dosing on a 96-well plate.LTEA_HepaRG_HSPA1A is one of 102 assay component(s) measured in the LTEA HepaRG cell culture assay. It is a marker of Oxidative Stress.Data from the assay component LTEA_HepaRG_HSPA1A was analyzed into 1 endpoint. This assay endpoint, LTEA_HepaRG_HSPA1A, was analyzed with bidirectional fitting relative to DMSO as the negative control and baseline of activity. Using a type of inducible reporter, measures of mRNA induction for gain or loss-of-signal activity can be used to understand regulation of transcription factor activity. To generalize the intended target to other relatable targets, this assay endpoint is annotated to the dna binding intended target family, where the subfamily is heat shock protein.
A total of 1060 chemcials from the ToxCast library were tested in eight-point concentration-response experiments. Cell culture and cytotoxicity assays were conducted at Thermo Fisher Scientific's Custom Services facility (Madison, WI). A single lot of human HepaRG cells (Thermo Fisher Scientific, Frederick, MD) was used for the cell culture experiments. 96-well format collagen type I coated plates of human HepaRG cells were prepared using established methods. Briefly, cryopreserved HepaRG cells were thawed, plated at a density of approximately 100,000 cells/well in HepaRG Thaw, Plate, and General Purpose media (HPRG770, Thermo Fisher Scientific), and incubated for 48 hours. 0.5% DMSO was selected as vehicle control to balance the requisite need of DMSO in HepaRG cultures to maintain differentiation (for example, baseline metabolism, proportions of hepatocytes vs. cholangiocytes), while enabling further hepatic receptor pathway activation (for example, PXR and CAR) in response to chemical exposure. 48 hours after plating, the culture medium was replaced with HepaRG Serum-Free Incudtion Media. Cells were exposed to each test chemical in duplicate and maintained in CO2 incubators for another 48 hours. Chemical plates were thawed to room temperature and 200x concentrations of treatment groups were prepared. 8-point conentration-reponse curves were made with the highest exposure at 100 uM, followed by half-log dilutions, all in 0.5% DMSO. Each test plate contained variouse controls, induction positive controls (1mM phenobarbital), cytotoxicity positive controls ([…] aflatoxin B1), vehicle controls (0.5% DMSO), and total lysis controls (0.5% DMSO). Cell morphology images were taken using an Essen IncuCyte FLR automated microscope, with six 96-well plates imaged in about 24 minutes. Images were captured and exported and JPEG files. Spent culture media was transfered to black-well plates for the LDH assay, and remaining media was sorted at -80 C for later use. Cells were treated with RLT buffer and frozen until shipped for gene expression analysis. Total RNA was isolated from the cell suspension in 75 uL of Buffer RLT (Qiagen, Germantown, MD 20874) by Quintiles/Expression Analysis (Durham, NC) using a custom isolation procedure. Total RNA from each plate well was transferred to a preamplification plate. Fluidigm's 96.96 Dynamic ArrayTM (Fluidigm, Amsterdam, the Netherlands) technology was used for gene expression analyses by quantitative reverse transcription polymerase chain reaction (qRT-PCR, performed by Quintiles/Expression Analysis, Durham, NC)89. Standard TaqManTM Assays (Applied Biosystems/ThermoFisher Scientific, Foster City, CA) were used to assess the expression of 93 genes selected based on their selectivity and sensitivity to important hepatic receptors known to be modulated by environmental chemicals; importance in human hepatocyte functionality; and hepatotoxicity. […]
A word on the AC50: it is the midpoint of the concentration-response curve, whichever way the signal moves. Take `O=C(O)C1(c2ccc3c(c2)OC[C@H](Cc2ccc(-c4ccccc4)cc2)[C@H]3O)CCCC1`: the half-maximal activity concentration (AC50) is 78.2 µM (active). For the molecule `N#Cc1cccnc1`, the outcome was inactive.

For the molecule `Cc1cc(C)cc(C)c1`, the call was inactive.

For `O=C(N[C@H]1CN2CCC1CC2)c1ccc2c(c1)OCCO2`, the molecule was called inactive. Still for that read-out and setting: with `CC(C)O.CC(C)O.OCCN(CCO)CCO.OCCN(CCO)CCO.[Ti]` the entry was “inactive”.

Turning to `CCCCCCCCCCCCc1cccc(S(=O)(=O)O)c1`, the AC50 is 59.4 µM (active).

For the molecule `Clc1cccc(Cl)c1`, the outcome was inactive. With `CN(C)C(=S)S`, the molecule was called inactive. On the same count and under the same terms, in the case of `CC(C)(C)c1ccccc1O` it was “inactive”; in that of `OCCN(CCO)CCO`, “inactive”; in that of `COc1ccccc1N`, “inactive”. Still for that read-out and setting: in the case of `Oc1c(Cl)cc(Cl)cc1Cl` it was “inactive”; in that of `Clc1cccc(Cl)c1Cl`, “inactive”; in that of `Oc1cc(Cl)c(Cl)cc1Cl`, “inactive”.
